Read-out in assay [1]: Human Leukocyte Antigen - DR isotype (HLADR), HLA-DRA (gene 3122)
The experiment in a line: BSK_BE3C_HLADR: BioMAP Diversity Plus: BE3C Assay for Human Leukocyte Antigen - DR isotype (HLADR) Biomarker Activity (AID 2283032). To be noted: primary human bronchial epithelial cells; actives raise or lower the signal. The essentials:
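BioMAP BE3C format: human bronchial epithelium, 24 h compound treatment, ELISA detection of HLA-DR, with bidirectional analysis relative to DMSO.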

Read-out in assay [2]: Vascular cell adhesion molecule 1 (VCAM1), VCAM1 (gene 7412)
Briefly: BSK_4H_VCAM1: BioMAP Diversity Plus: 4H Assay for Vascular cell adhesion molecule 1 (VCAM1) Biomarker Activity (AID 2283033).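 Further: cell-surface VCAM-1 protein measured by ELISA.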 As to conditions: primary human endothelial cells (HUVEC); actives raise or lower the signal. In a few lines:
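In this human endothelial (HUVEC) system, biomarker ELISA was run 24 h after compound addition, and total protein in parallel wells was assessed by SRB at 560 nm; DMSO served as negative control.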

Read-out in assay [3]: Interferon-gamma inducible Protein 10 (IP10), CXCL10 (gene 3627)
The experiment in a line: BSK_BE3C_IP10: BioMAP Diversity Plus: BE3C Assay for Interferon-gamma inducible Protein 10 (IP10) Biomarker Activity (AID 2283034). As to conditions: primary human bronchial epithelial cells; actives raise or lower the signal. In a few lines: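 BE3C cells (human bronchial epithelial, primary); 24 h exposure; ELISA for IP-10; DMSO-referenced bidirectional fit.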

Read-out in assay [4]: Monokine induced gamma interferon (MIG), CXCL9 (gene 4283)
Briefly: BSK_BE3C_MIG: BioMAP Diversity Plus: BE3C Assay for Monokine induced gamma interferon (MIG) Biomarker Activity (AID 2283035).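 Further: MIG protein measured by ELISA in BE3C cultures after 24 h of dosing.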 To be noted: primary human bronchial epithelial cells; actives raise or lower the signal. The essentials:
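ELISA quantified MIG after 24 h exposure of primary bronchial epithelial cultures, analysed in both directions relative to DMSO. Cytotoxicity tracked in parallel cultures by sulforhodamine B staining.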

Read-out in assay [5]: Transforming growth factor beta 1 (TGFb1), TGFB1 (gene 7040)
The experiment in a line: BSK_BE3C_TGFb1: BioMAP Diversity Plus: BE3C Assay for Transforming growth factor beta 1 (TGFb1) Biomarker Activity (AID 2283036;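 on outcome: TGF-b1 protein level measured by ELISA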). As to conditions: primary human bronchial epithelial cells; actives raise or lower the signal. The essentials: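 TGF-b1 measured via ELISA, 24 h after chemical dosing of human bronchial epithelial cells (BE3C). Overt cytotoxicity assessed in parallel by SRB (0.1%, TCA-fixed, 560 nm); analysis bidirectional relative to DMSO.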

Read-out in assay [6]: Plasminogen activator inhibitor-1 (PAI1), SERPINE1 (gene 5054)
Briefly: BSK_BE3C_PAI1: BioMAP Diversity Plus: BE3C Assay for Plasminogen activator inhibitor-1 (PAI1) Biomarker Activity (AID 2283037). As to conditions: primary human bronchial epithelial cells; actives raise or lower the signal. The essentials:
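In this multiplexed primary-cell system, bronchial epithelial cells receive test chemical and are sampled at 24 h. PAI-1 is read by ELISA, with DMSO serving as negative control for bidirectional fitting.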

Read-out in assay [7]: urokinase plasminogen activator (uPA), PLAU (gene 5328)
The experiment in a line: BSK_BE3C_uPA: BioMAP Diversity Plus: BE3C Assay for urokinase plasminogen activator (uPA) Biomarker Activity (AID 2283038).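 On outcome: uPA protein level quantified by ELISA in cell cultures; uPA read one day after compound addition.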 To be noted: primary human bronchial epithelial cells; actives raise or lower the signal. The essentials: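 Measured by ELISA: uPA from human primary bronchial epithelial cells 24 h after chemical treatment. Values derive from bidirectional curve fitting with DMSO serving as negative control. Total protein by SRB staining in parallel wells flagged overt cytotoxicity.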

Read-out in assay [8]: Urokinase-type plasminogen activator receptor (uPAR), PLAUR (gene 5329)
The experiment in a line: BSK_BE3C_uPAR: BioMAP Diversity Plus: BE3C Assay for Urokinase-type plasminogen activator receptor (uPAR) Biomarker Activity (AID 2283039).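 Further: uPAR protein level measured by ELISA on the cells; cells exposed to compound for one day before measurement.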 As to conditions: primary human bronchial epithelial cells; actives raise or lower the signal. The essentials: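 Chemically treated human bronchial epithelial cells (lung primary) are assayed for uPAR by ELISA after 24 h, with data fitted in both directions using DMSO as negative control.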

Read-out in assay [9]: Interleukin-6 (IL6), IL6 (gene 3569)
Briefly: BSK_CASM3C_IL6: BioMAP Diversity Plus: CASM3C Assay for Interleukin-6 (IL6) Biomarker Activity for (AID 2283040). As to conditions: primary human coronary artery smooth muscle cells; actives raise or lower the signal.

Read-out in assay [10]: Tissue plasminogen activator (tPA), PLAT (gene 5327)
The experiment in a line: BSK_BE3C_tPA: BioMAP Diversity Plus: BE3C Assay for Tissue plasminogen activator (tPA) Biomarker Activity (AID 2283041).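 On outcome: tPA level quantified by ELISA one day after compound addition.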 As to conditions: primary human bronchial epithelial cells; actives raise or lower the signal. In a few lines: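 Using human lung primary bronchial epithelial cells, tPA was measured by ELISA 24 h after dosing; data fitted relative to DMSO.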

Read-out in assay [11]: Interleukin-8 (IL8), CXCL8 (gene 3576)
Briefly: BSK_CASM3C_IL8: BioMAP Diversity Plus: CASM3C Assay for Interleukin-8 (IL8) Biomarker Activity (AID 2283042).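 Further: IL-8 protein level quantified by ELISA.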 To be noted: primary human coronary artery smooth muscle cells; actives raise or lower the signal.

Read-out in assay [12]: Human Leukocyte Antigen - DR isotype (HLADR), HLA-DRA (gene 3122)
Briefly: BSK_CASM3C_HLADR: BioMAP Diversity Plus: CASM3C Assay for Human Leukocyte Antigen - DR isotype (HLADR) Biomarker Activity (AID 2283043).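 Further: cell-surface HLA-DR protein level quantified by ELISA.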 As to conditions: primary human coronary artery smooth muscle cells; actives raise or lower the signal.

Read-out in assay [13]: Macrophage colony-stimulating factor (MCSF), CSF1 (gene 1435)
The experiment in a line: BSK_CASM3C_MCSF: BioMAP Diversity Plus: CASM3C Assay for Macrophage colony-stimulating factor (MCSF) Biomarker Activity (AID 2283044).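 Further: M-CSF protein amount quantified by ELISA after 24 h exposure.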 As to conditions: primary human coronary artery smooth muscle cells; actives raise or lower the signal.

Read-out in assay [14]: Low-density lipoprotein receptor (LDLR), LDLR (gene 3949)
Briefly: BSK_CASM3C_LDLR: BioMAP Diversity Plus: CASM3C Assay for Low-density lipoprotein receptor (LDLR) Biomarker Activity (AID 2283045).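 Further: LDLR protein level on the cell surface quantified by ELISA.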 As to conditions: primary human coronary artery smooth muscle cells; actives raise or lower the signal.

Read-out in assay [15]: Monocyte Chemoattractant Protein-1 (MCP1), CCL2 (gene 6347)
Briefly: BSK_CASM3C_MCP1: BioMAP Diversity Plus: CASM3C Assay for Monocyte Chemoattractant Protein-1 (MCP1) Biomarker Activity (AID 2283046).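 Further: MCP-1 level quantified by ELISA 24 h after dosing.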 As to conditions: primary human coronary artery smooth muscle cells; actives raise or lower the signal.

Assay [16] can be described thus: BSK_CASM3C_Proliferation: Cell Proliferation Assessment in the BioMAP Diversity Plus: CASM3C Assay (AID 2283047).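 Further: sulforhodamine B total protein stain as relative cell number at 560 nm; sub-confluent cells exposed 48 h before staining; fitted both ways against DMSO so gain or loss of cell number.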 To be noted: primary human coronary artery smooth muscle cells.
Read-out in assay [17]: Monokine induced gamma interferon (MIG), CXCL9 (gene 4283)
The experiment in a line: BSK_CASM3C_MIG: BioMAP Diversity Plus: CASM3C Assay for Monokine induced gamma interferon (MIG) Biomarker Activity (AID 2283048).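 Further: MIG protein level measured by ELISA.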 To be noted: primary human coronary artery smooth muscle cells; actives raise or lower the signal.

Read-out in assay [18]: serum amyloid A (SAA), SAA1 (gene 6288)
The experiment in a line: BSK_CASM3C_SAA: BioMAP Diversity Plus: CASM3C Assay for serum amyloid A (SAA) Biomarker Activity (AID 2283049).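 Further: SAA protein level quantified by ELISA.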 As to conditions: primary human coronary artery smooth muscle cells; actives raise or lower the signal.

The nature of assay [19]: BSK_CASM3C_SRB: Viability Assessment in the BioMAP Diversity Plus: CASM3C Assay (AID 2283050).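 Further: total protein by SRB staining as cytotoxicity measure in parallel cultures; cells exposed to compound for 24 h.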 As to conditions: primary human coronary artery smooth muscle cells.
Read-out in assay [20]: Thrombomodulin, THBD (gene 7056)
Briefly: BSK_CASM3C_Thrombomodulin: BioMAP Diversity Plus: CASM3C Assay for Thrombomodulin Biomarker Activity (AID 2283051).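 Further: thrombomodulin protein level measured by ELISA 24 h after dosing.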 As to conditions: primary human coronary artery smooth muscle cells; actives raise or lower the signal.

SMILES strings stand for the structures. Calls of active or inactive are those of the source. How the source made its calls: active means hit-call score of the fitted dose curve at least 0.9, where 1 is the maximum; inactive means score below 0.9.

For the molecule `Nc1cccc2c(N)cccc12`, the outcome in [1], in [2], in assay [3], in assay [4], in assay [5] and in assay [6] was inactive. Moreover, the result in [7], in assay [8], in assay [9], in [10], in assay [11] and in assay [12] was inactive. In addition, the result in assay [13], in [14], in assay [15], in assay [16], in [17] and in [18] was inactive. Besides, the result in assay [19] and in [20] was inactive.
As to `CCC(C)(C)C1CCC(O)CC1` (configuration not stated), the outcome in [1], in assay [2], in assay [3], in [4], in [5] and in assay [6] was inactive. In addition, the outcome in assay [7], in assay [8], in assay [9], in [10], in assay [11] and in [12] was inactive. The result in [13], in assay [14], in assay [15], in assay [16], in [17] and in [18] was inactive. In addition, the outcome in assay [19] and in assay [20] was inactive.
`CCc1ccc(CCOc2ccc(CC3SC(=O)NC3=O)cc2)nc1` (configuration not stated): the result in [1], in assay [2], in [3], in assay [4], in assay [5] and in assay [6] was inactive. For the same molecule, the result in assay [7], in [8], in assay [9], in assay [10], in assay [11] and in [12] was inactive. Also, the outcome in assay [13], in [14], in [15], in assay [16], in assay [17] and in assay [18] was inactive. In addition, the outcome in assay [19] and in assay [20] was inactive.
With `NCC(F)(F)C(F)(F)C(F)(F)C(F)(F)C(F)(F)C(F)(F)C(F)(F)F`, the outcome in assay [1], in assay [2], in [3], in [4], in assay [6] and in assay [7] was inactive. For the same molecule, the result in assay [8], in assay [9], in [10], in assay [11], in assay [12] and in [13] was inactive. The result in assay [14], in assay [15], in assay [16], in [17], in [18] and in assay [19] was inactive. In assay [20], the result was inactive.
Turning to `CN1CCN(c2ccccc2/C=C2\SCCN(c3ccc(Cl)c(Cl)c3)C2=O)CC1`, the AC50 in assay [1] is 25.7 µM (active); in assay [3], 30.4 µM (active); in assay [5] it was 29.3 µM (active); in [6], 33.3 µM (active); in assay [7], 30.4 µM (active); in [10] it was 25.7 µM (active). The figures for the AC50 in assay [14], in assay [16] and in assay [19] were 2.95 µM (active), 20 µM (active) and 20 µM (active), respectively. Besides, the result in assay [2], in assay [9], in assay [11], in assay [12], in [13] and in assay [15] was inactive. In addition, the outcome in assay [17], in [18] and in [20] was inactive.
In the case of `c1ccc2cc3c(ccc4ccccc43)cc2c1`, the result in [1], in assay [2], in assay [3], in [4], in assay [5] and in [7] was inactive. Also, the outcome in [8], in assay [9], in assay [10], in [11], in assay [12] and in assay [13] was inactive. Besides, the result in [14], in assay [15], in assay [17], in [18] and in assay [19] was inactive. Further, the AC50 in assay [6] was 3.97 µM (active); in assay [16], 3.12 µM (active); in assay [20], 2.24 µM (active).

Usually AC50 stands for the midpoint of the concentration-response curve, whichever way the signal moves.

For the origin of these results see PubChem BioAssay (EPA / NIEHS).
